# Source: PubChem (several laboratories)
# Rv3671c protease: Rv3671c (M. tuberculosis) protease inhibition. 320,000 tested, 0.048% active. AID 2606. inhibition, % at 5.96 µM; in the data active means inhibition above about 38%;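 further: extracellular domain of Rv3671c used as enzyme; 0% = enzyme with DMSO and 100% = no enzyme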
# FBA Mtb inh: Mtb fructose-bisphosphate aldolase inhibition; P9WQA3; purified M. tuberculosis FBA, fluorescence read-out; inhibition, % at 1 µM; 360,000 tested, 2.3% active; in the data active means inhibition above about 27%;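 further: 0% = vehicle and 100% = reference inhibitor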
# Mtb betalactam: beta-lactam sensitization of Mtb H37Rv | M. tuberculosis H37Rv growth with meropenem, percent inhibition | inhibition, % at 25 µM | 330,000 tested, 0.27% active;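 further: growth measured after seven days incubation then overnight dye step; 0% = bacteria only wells and 100% = bacteria with antibiotic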
# UGM FP inh: Mtb UDP-galactopyranose mutase inhibition | AID 504406 | purified UGM, fluorescence polarization probe displacement | 320,000 tested, 0.06% active | inhibition, % at 10 µM; in the data active means inhibition above about 10%, passing the limit was not always enough; inconclusive means no clear call, values can overlap the other calls
# RecA splice inh: blocks M. tuberculosis RecA intein splicing; P9WHJ3; cell-free RecA intein splicing, fluorescence; inhibition, % (test concentration not listed); 290,000 tested, 0.75% active; AID 2221; in the data active means inhibition above about 30%; inconclusive means no clear call, values can overlap the other calls;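 further: 0% = vehicle wells and 100% = reference inhibitor control wells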
# Target sequence (P9WHJ3 whole entry, looked up, canonical isoform): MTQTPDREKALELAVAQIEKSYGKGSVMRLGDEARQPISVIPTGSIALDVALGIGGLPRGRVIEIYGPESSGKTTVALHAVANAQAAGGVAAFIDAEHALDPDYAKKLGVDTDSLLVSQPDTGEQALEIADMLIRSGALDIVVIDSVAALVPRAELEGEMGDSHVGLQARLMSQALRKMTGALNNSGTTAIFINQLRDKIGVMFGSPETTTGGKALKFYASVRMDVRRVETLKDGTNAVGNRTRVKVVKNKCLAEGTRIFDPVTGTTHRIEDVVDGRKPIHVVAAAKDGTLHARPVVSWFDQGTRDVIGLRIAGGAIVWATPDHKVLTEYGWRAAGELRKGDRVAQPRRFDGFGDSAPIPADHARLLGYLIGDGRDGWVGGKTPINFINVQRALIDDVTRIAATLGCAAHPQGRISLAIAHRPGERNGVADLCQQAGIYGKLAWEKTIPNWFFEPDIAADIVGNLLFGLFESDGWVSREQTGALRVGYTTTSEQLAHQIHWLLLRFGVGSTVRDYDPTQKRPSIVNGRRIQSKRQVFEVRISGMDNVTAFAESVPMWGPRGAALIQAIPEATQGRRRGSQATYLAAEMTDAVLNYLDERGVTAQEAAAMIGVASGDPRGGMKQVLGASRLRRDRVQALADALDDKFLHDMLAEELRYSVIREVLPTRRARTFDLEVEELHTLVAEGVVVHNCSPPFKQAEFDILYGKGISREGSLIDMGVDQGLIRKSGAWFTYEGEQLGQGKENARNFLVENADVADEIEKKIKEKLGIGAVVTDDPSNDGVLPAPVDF
# GDH-TPI counter: counter-screen for M. tuberculosis FBA inhibitors: GDH-TPI coupled enzymes; GDH-TPI coupled enzyme counterscreen, NADH absorbance; inhibition, % at 4.8 µM; 360,000 tested, 1.2% active; AID 588335; in the data active means inhibition above about 30%;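 further: 0% = DMSO wells and 100% = wells lacking the enzyme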
# GFP chromo cs: counter-screen GFP chromophore formation inhibition. 2,100 tested, 83% active. AID 434968. cell-free GFP chromophore formation, fluorescence. shares compounds with RecA splice inh. EC50, µM
# * marks the source's active call; other numbers are inactive results; ? = inconclusive; · = no result shown. In the library only some 4% were active in any assay of this set; here they are far more common. Unless noted, how the calls were made is not given here.
SMILES,Rv3671c protease,FBA Mtb inh,Mtb betalactam,UGM FP inh,RecA splice inh,GDH-TPI counter,GFP chromo cs
C/C(=N\NC(=O)Cc1cccn1C)c1ccc([N+](=O)[O-])cc1,1,1,-3,1,-1,15,·
Cc1cccc(N(Cc2cc(=O)[nH]c3ccccc23)C(=O)CCl)c1,-2,7,61,-1,41*,4,8*
COc1ccc(OC)c(N2C(=O)C(Cl)=C(N3CCCCC3)C2=O)c1,4,1,51,3,63*,9,17*
Cn1nc(C(C)(C)C)cc1C(=O)NN1CCOCC1,8,4,?,0,4,5,·
O=C(N/N=C\c1ccc(Cl)s1)c1ccc(Cn2cccn2)o1,-10,-1,-5,-4,-2,37*,·
COCCN(C(=O)CCC(=O)Nc1ccccn1)C(C(=O)NC(C)(C)C)c1ccc(OC)cc1 (stereo unspecified),2,1,-1,-2,-1,5,·
O=C1CC(CSc2ccc(Cl)cc2)=NN1,-24,1,10,-1,91*,0,8.8*
Cc1csc2ncc(C(=O)N3c4ccccc4CC3C)c(=O)n12 (stereo unspecified),6,5,6,2,-6,42*,·
CC(C)(C)c1ccc(/C=C(\c2nc3ccccc3[nH]2)S(=O)(=O)c2ccccc2)cc1,-65,-4,0,4,82*,3,6.6*
Cc1cc(C)cc(Oc2coc3cc(OC(=O)c4cccs4)ccc3c2=O)c1,-20,7,7,0,34*,1,>38
O=C1C(Br)=Cc2cccc3cccc1c23,1,-2,98,-1,70*,9,36*
CCOC(=O)/C(C#N)=N/Nc1ccc(S(=O)(=O)N2CCc3ccccc32)cc1,-7,-7,-1,0,2,17,·
CC(C)=CCC/C(C)=C/Cc1c(O)ccc(C(=O)/C=C/c2ccc(O)cc2)c1O,-61,-3,3,3,44*,16,>38
COc1ccc(/C(=N/OC(C)=O)c2nccc3cc(OC)c(OC)cc23)cc1OC,1,2,-5,2,31*,-1,>38
O=C(Nc1cccc(S(=O)(=O)N2CCCCCC2)c1)C1CC(=O)N(c2ccc3c(c2)OCCO3)C1 (stereo unspecified),1,-4,-7,1,-1,2,·
Nc1ccc2ncccc2c1,-1,2,-11,-3,70*,1,16*
O=C(O)CSc1cc(NS(=O)(=O)c2ccc(Br)cc2)c2ccccc2c1O,-145,3,8,2,97*,0,0.68*
COc1cccc(C(=O)Nc2ccc(-c3nnc(-c4ccco4)o3)cc2)c1,-27,1,36,2,1,16,·
O=C(CCNc1cccc(F)c1)c1cccc([N+](=O)[O-])c1,-4,5,33,-4,32*,6,>38
Cc1ccc(OC(=O)c2ccc([N+](=O)[O-])cc2Cl)cn1,-7,3,0,2,32*,-1,33*
CC1OC(Nc2cccc3ccccc23)C(O)C(O)C1O (stereo unspecified),-24,8,92,0,46*,4,>38
CCOC(=O)CSc1nnc(NCC(=O)OC)c(=O)[nH]1,0,1,-4,-1,37*,-1,>38
CCOc1ccc(NC(=O)C(c2ccccn2)N(C(=O)CCl)c2ccc(F)cc2)cc1 (stereo unspecified),-11,1,-7,0,66*,5,15*
COC(=O)c1ccccc1NC1=C/C(=N\S(=O)(=O)c2ccc(C(=O)O)cc2)c2ccccc2C1=O,-92,-7,53,0,63*,12,?
CCc1ccc(/C=C2\Oc3c(ccc(O)c3CN3CCN(CCO)CC3)C2=O)cc1,1,-3,-11,2,-5,35*,·
SMILES,Rv3671c protease,FBA Mtb inh,Mtb betalactam,UGM FP inh,RecA splice inh,GDH-TPI counter,GFP chromo cs
CCCCCc1cc(=O)oc2c(C(CCN3CCCC(C)C3)c3ccc4c(c3)OCO4)c(OC)cc(OC)c12 (stereo unspecified),-6,4,100,-2,35*,3,20*
CC1=C(CC(=O)c2ccc(Cl)cc2)C(=O)c2ccccc2C1=O,-38,-1,4,1,68*,11,11*
COc1ccc(CCNC(=O)COC(=O)Cn2cnc3ccccc32)cc1OC,-4,1,6,1,-3,2,·
CCc1nnc(NC(=O)CCC(=O)Nc2ccc(OC)cc2OC)s1,4,-1,2,1,-3,-1,·
CC(=O)N1CCC2(CC1)CC(=O)c1cc(Cl)ccc1O2,1,8,-5,0,1,1,·
COC(=O)[C@@H](NCc1ccc(B(O)O)cc1)C(C)C,·,2,·,·,·,4,·
CCOC(=O)c1nn(-c2ccccc2C)c(=O)c2c(N)scc12,-14,-4,0,-1,48*,2,>38
CC(C)c1nc2cc(Cl)ccc2n(Cc2ccccc2)c1=O,2,3,2,2,10,-10,·
O=[N+]([O-])c1cncc([N+](=O)[O-])c1Nc1cccc(O)c1,5,-1,4,2,46*,11,16*
COc1ccc(C(=O)N2CCCC(c3cc(C(=O)NCc4ccc(F)cc4)no3)C2)cc1 (stereo unspecified),·,2,·,·,·,11,·
COc1ccc(Cc2c(C3CCCCC3)nc3c(C)cc(Br)cn23)c(C)c1,·,-2,·,·,·,·,·
CCN(/C=N/c1sc2c(c1C#N)CC(C)(C)NC2(C)C)CC,-1,2,3,-2,0,30,·
Cc1oc2c(O)c(O)ccc2c(=O)c1-c1ccc(Cl)cc1,4,-2,4,-1,-5,15,·
CC(C)c1ccc(NC(=O)c2ccc3c(c2)C(=O)N(Cc2cccnc2)C3=O)cc1,-4,0,?,-6,0,12,·
O=C(c1ccccc1)N1CCCCCC1,-10,3,-10,-1,-2,13,·
CC1=NNC(=O)C1C(c1ccccc1)C(C#N)C#N (stereo unspecified),1,0,2,1,80*,11,16*
CCOC1(OCC)C(c2ccc(Cl)cc2)C(C#N)(C#N)C1(OCC)OCC (stereo unspecified),-7,-6,7,0,56*,6,>38
COc1ccc2nc3cccc(OC)c3nc2c1,-5,-4,17,1,45*,-8,24*
CCc1nc2c(OCc3ccc(OC(F)F)cc3)cccn2c1N(C)C(=O)c1ccc(OC)cc1,·,-1,·,·,·,-7,·
CS/C(=C/[N+](=O)[O-])Nc1cccc2c1C(C)CC2(C)C (stereo unspecified),-11,-5,8,-1,67*,16,38*
Nc1nc(Nc2ccc(Cl)cc2)c(NC=O)c(=O)[nH]1,-5,0,-16,1,7,3,·
O=C1C(Cl)=C(N2CCCCC2)C(=O)N1c1ccccc1Cl,-6,2,93,0,77*,6,6.2*
Cn1c(O)c(C=NCCCCCC(=O)O)c(=O)n(C)c1=O,·,1,·,·,·,2,·
